# PMC11102866, “Nucleosome-bound NR5A2 structure reveals pioneer factor mechanism by DNA minor groove anchor competition”
# B1: 46 (nucleosome)
# DNA 1: ATCCTGGAGAATCCCGGTGCCGAGGCCGCTCAATTGGTCGTAGACAGCTCAAGGCCAGCTTAAACGCACGTACGCGCTGTCCCCCGCGTTTTAACCGCCAAGGGGATTACTCCCTAGTCTCCAGGCACGTGTCAGATATATACATCCTGTGAT
# DNA 2: ATCACAGGATGTATATATCTGACACGTGCCTGGAGACTAGGGAGTAATCCCCTTGGCGGTTAAAACGCGGGGGACAGCGCGTACGTGCGTTTAAGCTGGCCTTGAGCTGTCTACGACCAATTGAGCGGCCTCGGCACCGGGATTCTCCAGGAT
# modifications: reconstituted with mouse histones H2A, H2B, H3.3 and H4
# B2: 47 (nucleosome)
# DNA 1: ATCCTGGAGAATCCCGGTGCCGAGGCCGCTCAATTGGTCGTAGACAGCTTCAAGGCCACTTAAACGCACGTACGCGCTGTCCCCCGCGTTTTAACCGCCAAGGGGATTACTCCCTAGTCTCCAGGCACGTGTCAGATATATACATCCTGTGAT
# DNA 2: ATCACAGGATGTATATATCTGACACGTGCCTGGAGACTAGGGAGTAATCCCCTTGGCGGTTAAAACGCGGGGGACAGCGCGTACGTGCGTTTAAGTGGCCTTGAAGCTGTCTACGACCAATTGAGCGGCCTCGGCACCGGGATTCTCCAGGAT
# modifications: reconstituted with mouse histones H2A, H2B, H3.3 and H4
# B3: 48 (nucleosome)
# DNA 1: ATCCTGGAGAATCCCGGTGCCGAGGCCGCTCAATTGGTCGTAGACAGCTCTCAAGGCCATTAAACGCACGTACGCGCTGTCCCCCGCGTTTTAACCGCCAAGGGGATTACTCCCTAGTCTCCAGGCACGTGTCAGATATATACATCCTGTGAT
# DNA 2: ATCACAGGATGTATATATCTGACACGTGCCTGGAGACTAGGGAGTAATCCCCTTGGCGGTTAAAACGCGGGGGACAGCGCGTACGTGCGTTTAATGGCCTTGAGAGCTGTCTACGACCAATTGAGCGGCCTCGGCACCGGGATTCTCCAGGAT
# modifications: reconstituted with mouse histones H2A, H2B, H3.3 and H4
# B4: 49 (nucleosome)
# DNA 1: ATCCTGGAGAATCCCGGTGCCGAGGCCGCTCAATTGGTCGTAGACAGCTCTTCAAGGCCATAAACGCACGTACGCGCTGTCCCCCGCGTTTTAACCGCCAAGGGGATTACTCCCTAGTCTCCAGGCACGTGTCAGATATATACATCCTGTGAT
# DNA 2: ATCACAGGATGTATATATCTGACACGTGCCTGGAGACTAGGGAGTAATCCCCTTGGCGGTTAAAACGCGGGGGACAGCGCGTACGTGCGTTTATGGCCTTGAAGAGCTGTCTACGACCAATTGAGCGGCCTCGGCACCGGGATTCTCCAGGAT
# modifications: reconstituted with mouse histones H2A, H2B, H3.3 and H4
# B5: 50 (nucleosome)
# DNA 1: ATCCTGGAGAATCCCGGTGCCGAGGCCGCTCAATTGGTCGTAGACAGCTCTATCAAGGCCAAAACGCACGTACGCGCTGTCCCCCGCGTTTTAACCGCCAAGGGGATTACTCCCTAGTCTCCAGGCACGTGTCAGATATATACATCCTGTGAT
# DNA 2: ATCACAGGATGTATATATCTGACACGTGCCTGGAGACTAGGGAGTAATCCCCTTGGCGGTTAAAACGCGGGGGACAGCGCGTACGTGCGTTTTGGCCTTGATAGAGCTGTCTACGACCAATTGAGCGGCCTCGGCACCGGGATTCTCCAGGAT
# modifications: reconstituted with mouse histones H2A, H2B, H3.3 and H4
# B6: 51 (nucleosome)
# DNA 1: ATCCTGGAGAATCCCGGTGCCGAGGCCGCTCAATTGGTCGTAGACAGCTCTAGTCAAGGCCAAACGCACGTACGCGCTGTCCCCCGCGTTTTAACCGCCAAGGGGATTACTCCCTAGTCTCCAGGCACGTGTCAGATATATACATCCTGTGAT
# DNA 2: ATCACAGGATGTATATATCTGACACGTGCCTGGAGACTAGGGAGTAATCCCCTTGGCGGTTAAAACGCGGGGGACAGCGCGTACGTGCGTTTGGCCTTGACTAGAGCTGTCTACGACCAATTGAGCGGCCTCGGCACCGGGATTCTCCAGGAT
# modifications: reconstituted with mouse histones H2A, H2B, H3.3 and H4
# B7: 7 (nucleosome)
# DNA 1: ATCCTGGAGTCAAGGCCAGCCGAGGCCGCTCAATTGGTCGTAGACAGCTCTAGCACCGCTTAAACGCACGTACGCGCTGTCCCCCGCGTTTTAACCGCCAAGGGGATTACTCCCTAGTCTCCAGGCACGTGTCAGATATATACATCCTGTGAT
# DNA 2: ATCACAGGATGTATATATCTGACACGTGCCTGGAGACTAGGGAGTAATCCCCTTGGCGGTTAAAACGCGGGGGACAGCGCGTACGTGCGTTTAAGCGGTGCTAGAGCTGTCTACGACCAATTGAGCGGCCTCGGCTGGCCTTGACTCCAGGAT
# modifications: reconstituted with mouse histones H2A, H2B, H3.3 and H4
# B8: 52 (nucleosome)
# DNA 1: ATCCTGGAGAATCCCGGTGCCGAGGCCGCTCAATTGGTCGTAGACAGCTCTAGCTCAAGGCCAACGCACGTACGCGCTGTCCCCCGCGTTTTAACCGCCAAGGGGATTACTCCCTAGTCTCCAGGCACGTGTCAGATATATACATCCTGTGAT
# DNA 2: ATCACAGGATGTATATATCTGACACGTGCCTGGAGACTAGGGAGTAATCCCCTTGGCGGTTAAAACGCGGGGGACAGCGCGTACGTGCGTTGGCCTTGAGCTAGAGCTGTCTACGACCAATTGAGCGGCCTCGGCACCGGGATTCTCCAGGAT
# modifications: reconstituted with mouse histones H2A, H2B, H3.3 and H4
# B9: 53 (nucleosome)
# DNA 1: ATCCTGGAGAATCCCGGTGCCGAGGCCGCTCAATTGGTCGTAGACAGCTCTAGCATCAAGGCCACGCACGTACGCGCTGTCCCCCGCGTTTTAACCGCCAAGGGGATTACTCCCTAGTCTCCAGGCACGTGTCAGATATATACATCCTGTGAT
# DNA 2: ATCACAGGATGTATATATCTGACACGTGCCTGGAGACTAGGGAGTAATCCCCTTGGCGGTTAAAACGCGGGGGACAGCGCGTACGTGCGTGGCCTTGATGCTAGAGCTGTCTACGACCAATTGAGCGGCCTCGGCACCGGGATTCTCCAGGAT
# modifications: reconstituted with mouse histones H2A, H2B, H3.3 and H4
# B10: 54 (nucleosome)
# DNA 1: ATCCTGGAGAATCCCGGTGCCGAGGCCGCTCAATTGGTCGTAGACAGCTCTAGCACTCAAGGCCAGCACGTACGCGCTGTCCCCCGCGTTTTAACCGCCAAGGGGATTACTCCCTAGTCTCCAGGCACGTGTCAGATATATACATCCTGTGAT
# DNA 2: ATCACAGGATGTATATATCTGACACGTGCCTGGAGACTAGGGAGTAATCCCCTTGGCGGTTAAAACGCGGGGGACAGCGCGTACGTGCTGGCCTTGAGTGCTAGAGCTGTCTACGACCAATTGAGCGGCCTCGGCACCGGGATTCTCCAGGAT
# modifications: reconstituted with mouse histones H2A, H2B, H3.3 and H4
# B11: 55 (nucleosome)
# DNA 1: ATCCTGGAGAATCCCGGTGCCGAGGCCGCTCAATTGGTCGTAGACAGCTCTAGCACCTCAAGGCCACACGTACGCGCTGTCCCCCGCGTTTTAACCGCCAAGGGGATTACTCCCTAGTCTCCAGGCACGTGTCAGATATATACATCCTGTGAT
# DNA 2: ATCACAGGATGTATATATCTGACACGTGCCTGGAGACTAGGGAGTAATCCCCTTGGCGGTTAAAACGCGGGGGACAGCGCGTACGTGTGGCCTTGAGGTGCTAGAGCTGTCTACGACCAATTGAGCGGCCTCGGCACCGGGATTCTCCAGGAT
# modifications: reconstituted with mouse histones H2A, H2B, H3.3 and H4
# B12: 56 (nucleosome)
# DNA 1: ATCCTGGAGAATCCCGGTGCCGAGGCCGCTCAATTGGTCGTAGACAGCTCTAGCACCGTCAAGGCCAACGTACGCGCTGTCCCCCGCGTTTTAACCGCCAAGGGGATTACTCCCTAGTCTCCAGGCACGTGTCAGATATATACATCCTGTGAT
# DNA 2: ATCACAGGATGTATATATCTGACACGTGCCTGGAGACTAGGGAGTAATCCCCTTGGCGGTTAAAACGCGGGGGACAGCGCGTACGTTGGCCTTGACGGTGCTAGAGCTGTCTACGACCAATTGAGCGGCCTCGGCACCGGGATTCTCCAGGAT
# modifications: reconstituted with mouse histones H2A, H2B, H3.3 and H4
# B13: 57 (nucleosome)
# DNA 1: ATCCTGGAGAATCCCGGTGCCGAGGCCGCTCAATTGGTCGTAGACAGCTCTAGCACCGCTCAAGGCCACGTACGCGCTGTCCCCCGCGTTTTAACCGCCAAGGGGATTACTCCCTAGTCTCCAGGCACGTGTCAGATATATACATCCTGTGAT
# DNA 2: ATCACAGGATGTATATATCTGACACGTGCCTGGAGACTAGGGAGTAATCCCCTTGGCGGTTAAAACGCGGGGGACAGCGCGTACGTGGCCTTGAGCGGTGCTAGAGCTGTCTACGACCAATTGAGCGGCCTCGGCACCGGGATTCTCCAGGAT
# modifications: reconstituted with mouse histones H2A, H2B, H3.3 and H4
# B14: 58 (nucleosome)
# DNA 1: ATCCTGGAGAATCCCGGTGCCGAGGCCGCTCAATTGGTCGTAGACAGCTCTAGCACCGCTTCAAGGCCAGTACGCGCTGTCCCCCGCGTTTTAACCGCCAAGGGGATTACTCCCTAGTCTCCAGGCACGTGTCAGATATATACATCCTGTGAT
# DNA 2: ATCACAGGATGTATATATCTGACACGTGCCTGGAGACTAGGGAGTAATCCCCTTGGCGGTTAAAACGCGGGGGACAGCGCGTACTGGCCTTGAAGCGGTGCTAGAGCTGTCTACGACCAATTGAGCGGCCTCGGCACCGGGATTCTCCAGGAT
# modifications: reconstituted with mouse histones H2A, H2B, H3.3 and H4
# B15: 59 (nucleosome)
# DNA 1: ATCCTGGAGAATCCCGGTGCCGAGGCCGCTCAATTGGTCGTAGACAGCTCTAGCACCGCTTTCAAGGCCATACGCGCTGTCCCCCGCGTTTTAACCGCCAAGGGGATTACTCCCTAGTCTCCAGGCACGTGTCAGATATATACATCCTGTGAT
# DNA 2: ATCACAGGATGTATATATCTGACACGTGCCTGGAGACTAGGGAGTAATCCCCTTGGCGGTTAAAACGCGGGGGACAGCGCGTATGGCCTTGAAAGCGGTGCTAGAGCTGTCTACGACCAATTGAGCGGCCTCGGCACCGGGATTCTCCAGGAT
# modifications: reconstituted with mouse histones H2A, H2B, H3.3 and H4
# Experiments:
# [1] = biological target: NR5A2 wild type;histone octamer (Homo sapiens;, UniProt O00482;C0HKE1;Q6ZWY9;P84244;P62806 1-541;2-130;2-126;2-136;2-103, |); test: SeEN-seq (EMSA of nucleosome library followed by sequencing); 0.8 uM human NR5A2; 20 mM Tris-HCl pH 7.5, 120 mM NaCl, 1 mM MgCl2, 10 uM ZnCl2, 1 mM DTT, 100 ug/ml BSA, room temperature, 30 min; 0.1 uM nucleosome library; high values mean tight binding
# [2] = biological target: mouse Nr5a2 wild type;histone octamer (Mus musculus;, UniProt P45448;C0HKE1;Q6ZWY9;P84244;P62806 1-560;2-130;2-126;2-136;2-103, |); test: SeEN-seq (EMSA of nucleosome library followed by sequencing); 1.2 uM mouse Nr5a2; 20 mM Tris-HCl pH 7.5, 120 mM NaCl, 1 mM MgCl2, 10 uM ZnCl2, 1 mM DTT, 100 ug/ml BSA, room temperature, 30 min; 0.1 uM nucleosome library; high values mean tight binding
Binder,binding signal [1],binding signal [2]
B1,"0.748 log2 enrichment (bound/unbound, relative to Widom 601)","0.651 log2 enrichment (bound/unbound, relative to Widom 601)"
B2,"1.01 log2 enrichment (bound/unbound, relative to Widom 601)","1.07 log2 enrichment (bound/unbound, relative to Widom 601)"
B3,"0.867 log2 enrichment (bound/unbound, relative to Widom 601)","0.815 log2 enrichment (bound/unbound, relative to Widom 601)"
B4,"1.14 log2 enrichment (bound/unbound, relative to Widom 601)","1.11 log2 enrichment (bound/unbound, relative to Widom 601)"
B5,"0.992 log2 enrichment (bound/unbound, relative to Widom 601)","1.01 log2 enrichment (bound/unbound, relative to Widom 601)"
B6,"0.595 log2 enrichment (bound/unbound, relative to Widom 601)","0.567 log2 enrichment (bound/unbound, relative to Widom 601)"
B7,"2.59 log2 enrichment (bound/unbound, relative to Widom 601)","2.08 log2 enrichment (bound/unbound, relative to Widom 601)"
B8,"0.917 log2 enrichment (bound/unbound, relative to Widom 601)","1.16 log2 enrichment (bound/unbound, relative to Widom 601)"
B9,"1.03 log2 enrichment (bound/unbound, relative to Widom 601)","1.17 log2 enrichment (bound/unbound, relative to Widom 601)"
B10,"0.993 log2 enrichment (bound/unbound, relative to Widom 601)","1 log2 enrichment (bound/unbound, relative to Widom 601)"
B11,"1.2 log2 enrichment (bound/unbound, relative to Widom 601)","0.957 log2 enrichment (bound/unbound, relative to Widom 601)"
B12,"0.684 log2 enrichment (bound/unbound, relative to Widom 601)","0.45 log2 enrichment (bound/unbound, relative to Widom 601)"
B13,"0.552 log2 enrichment (bound/unbound, relative to Widom 601)","0.504 log2 enrichment (bound/unbound, relative to Widom 601)"
B14,"0.651 log2 enrichment (bound/unbound, relative to Widom 601)","0.747 log2 enrichment (bound/unbound, relative to Widom 601)"
B15,"0.92 log2 enrichment (bound/unbound, relative to Widom 601)","0.823 log2 enrichment (bound/unbound, relative to Widom 601)"
